This is a sample that favours compounds with a hit; in the whole collection about 2.1% have one here.
U2OS ROS induce: raises reactive oxygen species in U2OS cancer cells. U2OS ROS induction, H2DCF-DA fluorescence. ROS induction (% of piperlongumine), % at 10 µM. 46,000 compounds, 2% hits. AID 624156; in the data active means ROS induction above about 79%, passing the limit was not always enough; inconclusive means no clear call, values can overlap the other calls
YB-1 expression: YB-1 expression inhibition; U2OS, qRT-PCR YB-1 vs CDIP delta delta Cp, 16 h; hits give high values; zero = DMSO, each unit about twofold; delta delta Cp (YB-1 minus CDIP) (test concentration not listed); 30,000 compounds, 0.37% hits;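 active means delta delta Cp rounded down to an integer at or above 3, about 3 SD of DMSO wells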;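 further: higher means less YB-1 transcript or more CDIP transcript relative to DMSO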
Large screens that a line does not name were inactive.

CCCn1c(-c2ccc(S(=O)(=O)N3CCOCC3)cc2)csc1=Nc1ccccc1	U2OS ROS induce 83 (no result: YB-1 expression)
C[C@H]1CN([C@@H](C)CO)C(=O)Cc2cc(NC(=O)Nc3ccc4c(c3)OCO4)ccc2O[C@H]1CN(C)S(=O)(=O)c1ccccc1	none
COc1cccc(CN(C)C[C@H]2OCc3cnnn3CCCC(=O)N([C@H](C)CO)C[C@@H]2C)c1	none
CC(C)NC(=O)N(C)C[C@@H]1Oc2ccc(NC(=O)CCCN(C)C)cc2CC(=O)N([C@H](C)CO)C[C@@H]1C	none
CCC(C)NC(=O)c1cnn2c(C(F)(F)F)cc(-c3ccccc3)nc12 (centres undefined)	U2OS ROS induce 128.6 (no result: YB-1 expression)
Cc1cc(N(CC(=O)Nc2ccc(F)cc2)S(C)(=O)=O)ccc1Br	none (no result: YB-1 expression)
CN(Cc1ccccc1)C(=O)CSc1nc(NCc2ccc(Cl)cc2)c2ccccc2n1	none (no result: YB-1 expression)
C[C@H]1CN([C@@H](C)CO)C(=O)Cc2cc(NC(=O)Nc3ccc(C(F)(F)F)cc3)ccc2O[C@@H]1CN(C)CC1CCCCC1	none
C[C@H]1CN([C@@H](C)CO)C(=O)Cc2cc(NC(=O)Nc3ccc4c(c3)OCO4)ccc2O[C@H]1CN(C)Cc1ccc(C(=O)O)cc1	none
O=C(NC1CC1)[C@@H]1c2ccccc2C(=O)N(CC23CC4CC(CC(C4)C2)C3)[C@H]1c1ccc(CO)cc1	none
CCOC(=O)c1c(CSc2nc(C)ccc2C#N)oc2ccc(OC(C)=O)cc12	U2OS ROS induce 154
C[C@H]1CN([C@@H](C)CO)C(=O)c2cccc(NC(=O)c3ccncc3)c2O[C@H]1CN(C)CC1CC1	none
Cc1cc(C(=O)Nc2cccc3c2O[C@@H](CN(C)Cc2ccc4c(c2)OCO4)[C@H](C)CN([C@@H](C)CO)C3=O)n(C)n1	none
c1ccc(Nc2ncnc3sc4c(c23)CCCC4)cc1	U2OS ROS induce 103 (no result: YB-1 expression)
C[C@@H]1CN([C@H](C)CO)C(=O)Cc2cc(NC(=O)Cc3cn(C)c4ccccc34)ccc2O[C@@H]1CN(C)Cc1ccc(Oc2ccccc2)cc1	U2OS ROS induce 131
C[C@@H]1CN([C@H](C)CO)C(=O)Cc2cc(NS(=O)(=O)c3ccc(F)cc3)ccc2O[C@@H]1CN(C)Cc1ccc(-c2ccccc2)cc1	U2OS ROS induce 107
COc1ccc(S(=O)(=O)Nc2ccc3c(c2)CC(=O)N([C@@H](C)CO)C[C@@H](C)[C@@H](CN(C)C(=O)Nc2ccc4c(c2)OCO4)O3)cc1	U2OS ROS induce 81
C[C@H](CO)N1C[C@H](C)[C@H](CN(C)S(=O)(=O)c2cccs2)Oc2ncc(C#CC(C)(C)O)cc2C1=O	YB-1 expression 9.9
Cc1cc(NC(=O)CSc2cn(Cc3ccc(F)cc3)c3ccccc23)no1	none (no result: YB-1 expression)
C[C@@H]1CN([C@H](C)CO)C(=O)c2cc(NC(=O)CCN3CCOCC3)ccc2O[C@@H]1CN(C)Cc1ccc(C(F)(F)F)cc1	none
C[C@@H]1CCCCO[C@@H](CN(C)S(=O)(=O)c2ccc(Cl)cc2)[C@@H](C)CN([C@H](C)CO)C(=O)c2cc(NS(=O)(=O)c3ccc(F)cc3)ccc2O1	U2OS ROS induce 118
Cc1ccc(S(=O)(=O)Nc2ccc3c(c2)C(=O)N([C@H](C)CO)C[C@H](C)[C@@H](CN(C)Cc2ccccc2)O3)cc1	none
CCOC(=O)C(C)Sc1ncnc2nc[nH]c12 (centres undefined)	none (no result: YB-1 expression)
Cn1c(Cc2ccc(Cl)cc2)nnc1SCc1nc2ccccc2c(=O)n1-c1cccc(C(F)(F)F)c1	none (no result: YB-1 expression)
COc1ccc(OC)c(NC(=O)CSc2nc(-c3ccccc3)nc3c2COC(C)(C)C3)c1	U2OS ROS induce 77 (no result: YB-1 expression)
COc1ccc(C#Cc2cnc3c(c2)C(=O)N([C@H](C)CO)C[C@H](C)[C@H](CN(C)S(=O)(=O)c2ccc(C)cc2)O3)cc1OC	U2OS ROS induce 140
CC1CN(C(=O)C2CCCCC2)C(C)CN1C(=O)C1CCCCC1 (centres undefined)	none (no result: YB-1 expression)
O=C(CC1Sc2ccccc2NC1=O)Nc1ccc2c(c1)OCCO2 (centres undefined)	none (no result: YB-1 expression)
CC(C)OC(=O)CCN1C(=O)/C(=C/c2ccccc2)SC1=S	none
O=C(COc1ccc(S(=O)(=O)N2CCOCC2)cc1)Nc1ccccc1	none (no result: YB-1 expression)
O=C(Nc1ccc(S(=O)(=O)N2CCCC2)cc1)c1ccc(COc2ccc3c(c2)CCC3)cc1	U2OS ROS induce 87.4 (no result: YB-1 expression)
O=C(CSc1ncnc2c1nnn2Cc1ccc(F)cc1)OCc1ccccc1	none (no result: YB-1 expression)
C[C@@H]1CN([C@@H](C)CO)C(=O)c2cccc(NC(=O)Nc3ccc(C(F)(F)F)cc3)c2O[C@H]1CN(C)Cc1ccc(C(=O)Nc2ccccc2N)cc1	U2OS ROS induce 91
COc1ccc(S(=O)(=O)N(C)C[C@H]2Oc3ccc(N(C)C)cc3CC(=O)N([C@H](C)CO)C[C@H]2C)cc1	none
CCCc1cc(NCCc2ccccc2)n2c(nc3ccccc32)c1C#N	U2OS ROS induce 92 (no result: YB-1 expression)
O=C(O)CCCCCCC(=O)N/N=C/c1ccc(Br)s1	none
COc1ccc(S(=O)(=O)N(C)C[C@H]2Oc3ccc(NC(=O)NC(C)C)cc3C(=O)N([C@H](C)CO)C[C@@H]2C)cc1	none
O=C(COC(=O)c1cccs1)c1ccc2c(c1)OCCO2	none
COCCOC(=O)N1C(=O)[C@@]2(c3ccccc31)[C@H](C(=O)N1CCc3cc(OC)c(OC)cc3C1)[C@H]1C(=O)O[C@H](c3ccccc3)[C@H](c3ccccc3)N1[C@@H]2c1ccccc1OCCO	U2OS ROS induce 121
N#Cc1ccc(OCc2ccc(C(F)(F)F)cc2)c(Cl)c1	none (no result: YB-1 expression)
C=C(C(=O)O)[C@@H]1CC[C@@]2(C)CCC=C(C)[C@@H]2C1	none
CC(C)NC(=O)Nc1ccc2c(c1)C(=O)N([C@@H](C)CO)C[C@@H](C)[C@@H](CN(C)C(=O)Nc1ccc(C(F)(F)F)cc1)O2	none
C[C@@H]1CN([C@H](C)CO)C(=O)Cc2cc(NC(=O)Cc3ccccc3)ccc2O[C@H]1CN(C)CC1CCCCC1	U2OS ROS induce 79
O=C(Nc1ccc(S(=O)(=O)Nc2ccccn2)cc1)Nc1ccc(Cl)c(Cl)c1	none (no result: YB-1 expression)
C[C@H]1CN([C@@H](C)CO)C(=O)c2cc(NC(=O)CCCCCC(=O)Nc3ccccc3N)ccc2O[C@@H]1CN(C)Cc1ccncc1	none
CC1CC(=O)C2=C(CCC3(O)C2C(=O)c2cccc(O)c2C3O)C1 (centres undefined)	none
COc1ccc(NC(=O)N(C)C[C@H]2Oc3ccc(NC(=O)C4CC4)cc3C(=O)N([C@@H](C)CO)C[C@@H]2C)cc1	none
COc1ccc(C#Cc2cnc3c(c2)C(=O)N([C@H](C)CO)C[C@H](C)[C@H](CN(C)C(=O)NC(C)C)O3)cc1OC	none
C[C@@H]1CN([C@@H](C)CO)C(=O)CCCn2nncc2CO[C@@H]1CN(C)C(=O)Nc1ccc(C(C)(C)C)cc1	U2OS ROS induce 114
CSc1sc(C(=O)Sc2ccccc2)c2c1S(=O)(=O)N(C)c1ccccc1-2	none
CC(C)NC(=O)N(C)C[C@@H]1Oc2ncc(C#Cc3ccccc3)cc2C(=O)N([C@H](C)CO)C[C@@H]1C	none
COc1ccc(S(=O)(=O)Nc2cccc3c2O[C@@H](CN(C)C)[C@H](C)CN([C@H](C)CO)C3=O)cc1	none
CC1(C)Cc2nc(-c3ccccc3)nc(SCC(=O)Nc3ccc(Br)cc3)c2CO1	U2OS ROS induce 113 (no result: YB-1 expression)
O=S(=O)(NCC1CCN(Cc2cccc(OCCO)c2)CC1)c1ccc(Cl)c(Cl)c1	U2OS ROS induce 123
CS(=O)(=O)N(CC(=O)Nc1ccccc1)c1ccc(F)c(Cl)c1	none (no result: YB-1 expression)

Source: PubChem BioAssay (Broad Institute)
